Tgondii IFNg: inhibitors of Toxoplasma gondii growth with IFN-gamma | Toxoplasma gondii growth in IFN-gamma-treated host cells; active compounds read low | activity change, negative = inhibition, % (concentration not given with the values) | actives 3.8% (n = 69,000); in the data active = activity change below about -70%, passing the limit was not always enough;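 also: host cells are HeLa cells infected with Toxoplasma gondii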
Of the large screens only hits and unclear results are named; the others gave an inactive call; ! = a repeat was not active. Only a selection was taken, and hits are over-represented in it overall.

Cc1cccc(NC(=O)Cn2ncc3c(N4CCOCC4)ncnc32)c1C	none
O=c1[nH]cnc2c1ncn2[C@@H]1O[C@H](CO)[C@@H](O)[C@H]1O	none
COc1ccccc1NC(=O)Cn1c(=O)cc(-c2nc(C)no2)c2ccccc21	none
Cc1ccnc(N2CCC(C(=O)Nc3cccc4ccccc34)CC2)n1	none
Cc1ccc2c(c1C)-n1cccc1C1(CCN(S(=O)(=O)c3cccc(Cl)c3)CC1)N2	none
COCc1ncc(CN2CCN(c3nccc4ccccc34)CC2)cn1	none
C[C@H]1CCCCO[C@@H](CN(C)Cc2ccncc2)[C@@H](C)CN([C@@H](C)CO)C(=O)c2cc(NS(=O)(=O)c3ccc(Cl)cc3)ccc2O1	none
C[C@@H]1CN([C@@H](C)CO)C(=O)c2cc(NS(=O)(=O)c3ccc(Cl)cc3)ccc2O[C@@H](C)CCCCO[C@@H]1CN(C)Cc1ccncc1	Tgondii IFNg -113.1
COCC1CN(C(=O)c2ccc(F)cc2)Cc2cnn(CC3CC3)c21 (stereo not given)	none
CC1(C)CC[C@]2(C(=O)O)CC[C@]3(C)C(=CC[C@@H]4[C@@]5(C)CC[C@H](O)C(C)(C)[C@@H]5CC[C@]43C)[C@@H]2C1	Tgondii IFNg -72!
Fc1ccc(-c2csc(-c3cccs3)n2)cc1	none
CN(C)S(=O)(=O)c1ccc2c(c1)cc(C(=O)NCCCN1CCCC1=O)n2Cc1ccccc1	none
COC1COC2(CCN(C(=O)c3cscn3)CC2)C1 (stereo not given)	none
COc1ccccc1CN1CCC(O)(c2cccc(C(F)(F)F)c2)CC1	none
Clc1ccc(-c2nnc(Cc3csc(-c4cccs4)n3)o2)cc1	none
CCC1c2cccn2CCN1C(=O)c1cccc(NCc2cccnc2)c1C (stereo not given)	none
Cc1cnc(CNC(=O)c2ccccc2C2CCNC2)cn1 (stereo not given)	none
C=CCNc1nc(NCC=C)nc(N2CCN(C(c3ccc(F)cc3)c3ccc(F)cc3)CC2)n1	Tgondii IFNg -71.6
Cc1cc(C)cc(Sc2ccc3nnc(-c4ccccc4)n3n2)c1	Tgondii IFNg -82
COc1ccc(-c2nnc(-c3nc(NCc4cccc(C)c4)c4ccccc4n3)o2)cc1	none
CCCCNC(=O)c1ccc(-c2nc(CN3CCc4ccccc43)c(C)o2)cc1	none
CCn1c(CC2CCN(Cc3ccc(F)c(F)c3F)CC2)nn(C)c1=O	none
COc1ccc(CC(=O)N2CC[C@H]3[C@@H]2CCN3c2ncccn2)cc1	none
COc1ccc(F)c(F)c1-c1nccn1C(C)Cn1nc(C)cc1C (stereo not given)	none
CCOC(=O)c1c(C)oc2cc(Br)c(OC(C)C(=O)OCC)cc12 (stereo not given)	none
Cc1ccccc1CSCC(=O)Nc1c[nH]c(=O)[nH]c1=O	none
CCOCCCNC(=O)C1=C(C)C(=O)OC12CCN(Cc1ccccc1)CC2	none
CCC(C)NC(=O)Cn1ncc2c(N3CCCCCC3)ncnc21 (stereo not given)	none
CN1CC2(CCN(Cc3nccn3C)CC2)CC1C(=O)O (stereo not given)	none
CNC(=O)C(C)N(C)Cc1nc2ccccc2n1CC(C)C (stereo not given)	none
CC1(C)CC[C@]2(C(=O)O)CC[C@]3(C)C(=CCC4[C@@]5(C)CC[C@@H](O)C(C)(C)C5CC[C@]43C)C2C1 (stereo not given in full)	none
CC(=O)c1ccc(C(=O)N2CCCC3(C=Cc4ccccc4O3)CC2)cc1 (stereo not given)	none
C[C@H](CO)N1C[C@H](C)[C@H](CN(C)C(=O)c2cnccn2)Oc2cc(C#CCC3CCCC3)ccc2S1(=O)=O	Tgondii IFNg -100
Cc1ccccc1CNC(=O)c1nc(N2CCOCC2)c2ccccc2n1	none
CCC(=O)N1CCc2c(c(COc3cccnc3)nn2CC2CC2)C1	none
Cc1cc(C)n(Cc2nc(-c3ccc(NC(=O)c4ccc(F)cc4)cc3)oc2C)n1	none
C[C@H]1[C@H](C)CC[C@]2(C(=O)O)CC[C@]3(C)C(=CC[C@@H]4[C@@]5(C)C[C@@H](O)[C@H](O)[C@@](C)(CO)[C@@H]5CC[C@]43C)[C@H]12	Tgondii IFNg -74!
COC(=O)c1coc(CN2CCC(N3CCCC3=O)CC2)n1	none
COc1cccc(C(=O)N2CCc3nc(N4CCCC4)nc(NC(C)C)c3C2)c1	Tgondii IFNg -110
O=C(Nc1ccccc1)OCc1cccc(COC(=O)Nc2ccccc2)c1F	Tgondii IFNg -82
O=C(CC(c1ccccc1)c1ccco1)N1CCCn2cncc2C1 (stereo not given)	none
O=C(CSc1nccc(=O)[nH]1)Nc1nnc(SCc2ccccc2)s1	none
COCCC1COC2(CCCN(C(=O)Cc3cccnc3)C2)C1 (stereo not given)	none
COCCNC(=O)[C@H]1C[C@H]2CCN(S(C)(=O)=O)C[C@H]2O1	none
O=C(Nc1ncn[nH]1)c1sc2ccccc2c1Cl	none
COc1cccc2cc(C(=O)Nc3cnn(Cc4cccc(F)c4)c3)c(C)nc12	none
Cc1occc1C(=O)N1CCc2ncnc(N3CCOCC3)c2CC1	none
COc1ccc(CN(C(=O)c2cc(C(C)C)c3nncn3n2)C2CCN(C)CC2)cc1	none
Cn1cc(-c2cc3n(n2)CCC(=O)N3CC(=O)NCc2cccnc2)c2ccccc21	none
Cc1cccc(C)c1NC(=O)C(=O)NCCc1csc(-c2cccc(F)c2)n1	none
Cc1occc1C(=O)N1CCC2(CC(Nc3cccc(C#N)n3)CO2)C1 (stereo not given)	Tgondii IFNg -98
CN1CC(=O)N(c2cccc(F)c2)CC12CCN(C(=O)N1CCCC1)C2 (stereo not given)	none
Cc1ccc(CC(=O)N2CCn3cc(Cn4cncn4)nc3C2)cc1	Tgondii IFNg -74
O=C(Cn1ncc2c(N3CCCCC3)ncnc21)NCc1ccco1	none
O=C(Nc1cnn(Cc2cccc(F)c2)c1)C1OCCc2ccccc21 (stereo not given)	Tgondii IFNg -97
CCCCN(CC)c1nc(C(=O)OCC)nc2ccccc12	Tgondii IFNg -87
CC(C)CN1C[C@@H]2CCN(C(=O)NC3CCCC3)CC[C@H]2S1(=O)=O	none
CN1CCN([C@@H]2CCN(c3ccc4ccccc4n3)C[C@H]2O)CC1	none

Source: PubChem
